SW480 rereplic: induces DNA re-replication in SW480 colon adenocarcinoma cells; SW480 DNA re-replication, Hoechst DNA content imaging, 48 h; Potency, µM (top dose mostly 46.1 µM), most hits filed as activators; 340,000 tested, 1.8% active; AID 624297; note: nearly all actives have a fitted effect of over 55% in size
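Image-based read-out: total Hoechst fluorescence of nuclei (405 nm excitation, 500-530 nm emission), with hits raising the fraction of high-intensity nuclei. SW480 colon cells incubated 48 hr with compounds at 37 C.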
HT1080 IDH1KD tx: HT-1080 IDH1 knockdown cell toxicity (counter line); HT-1080 IDH1 knockdown viability, ATP luminescence, 48 h; Potency, µM (top dose mostly 46.1 µM), most hits filed as cytotoxic; 360,000 tested, 2% active
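Cytotoxicity counter-line: IDH1KD HT-1080, 48 h, CellTiter-Glo. Curves classed by r2, magnitude and activity.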
HT1080NT lethal: kills 2HG-producing HT-1080-NT fibrosarcoma cells; Potency, µM (series often up to 46.1 µM), hits mostly cytotoxic; HT-1080-NT fibrosarcoma viability, CellTiter-Glo ATP luminescence, 48 h; 360,000 tested, 1.6% active;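 note: NT is the 2HG producing partner of a matched IDH1 knockdown line; nearly all actives have a fitted effect of over 55% in size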
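Luminescent CellTiter-Glo readout after 48 hours of compound exposure at 37 degrees C defined viability of HT-1080-NT cells. Activity was normalized to DMSO wells and cell-free media wells; concentration-response curves were fitted and assigned curve classes.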
KB-3-1 tox: KB-3-1 parental cell cytotoxicity | KB-3-1 viability, CellTiter-Glo ATP luminescence, 72 h | Potency, µM (titrated, usually from 46.1 µM), hits mostly cytotoxic | 400,000 tested, 1.4% active | AID 1347075; note: nearly all actives have a fitted effect of over 60% in size
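Screening of KB-3-1 cells (DMEM, 10% FBS, phenol-red free) ran from lowest to highest compound concentration; after 72 h at 37 °C viability was read luminescently and curves fitted.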
MCF10A rerep: DNA re-replication induction in MCF 10a cells; MCF 10A DNA re-replication, Hoechst nuclear intensity, 48 h; Potency, µM (doses to about 46.1 µM), most hits filed as activators; AID 624296; 350,000 tested, 2.9% active; note: nearly all actives have a fitted effect of over 50% in size
KB-V1 cytotox: kills drug-selected multidrug resistant KB-V1 cells; KB-V1 MDR cells viability, CellTiter-Glo, 72 h; AID 1347076; 400,000 tested, 3.4% active; Potency, µM (titrated, usually from 46.1 µM), hits mostly cytotoxic; note: nearly all actives have a fitted effect of over 60% in size
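KB-V1 cells (P-gp-expressing MDR subline of KB-3-1) in phenol-red-free DMEM with 10% FBS were exposed to library compounds over a concentration series for 72 h at 37 degrees C. Viability read by CellTiter-Glo luminescence; concentration-effect curves fitted after normalization.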
Large screens that a line does not name were inactive. Shown are actives, neighbours in structure and some others; about 8% of the full set was active somewhere. Calls come from the whole dose curve; as a rule, active = well fitted curve in the direction sought with a large enough effect; inconclusive = small, poorly fitted or top-dose-only effect, or another doubt; inactive = no such curve, though single readings can be large; an effect the other way counts as inactive or inconclusive.

COc1ccc(C2=NN(C(=O)CSc3ncccn3)C(c3ccc(C)cc3)C2)cc1 (stereo not given)	SW480 rereplic inconclusive, MCF10A rerep inconclusive, KB-V1 cytotox 23µM
COc1cc(C(=O)N/N=C/C2CC=CCC2)cc(OC)c1OC (stereo not given)	SW480 rereplic inconclusive, HT1080 IDH1KD tx inconclusive, HT1080NT lethal inconclusive, MCF10A rerep 3.7µM
N#CC(c1ccccc1)c1ccc([N+](=O)[O-])cc1 (stereo not given)	KB-3-1 tox 20.6µM (no result: SW480 rereplic, MCF10A rerep)
Cc1cc2n(n1)CCC(=O)N2Cc1ccc(C(=O)Nc2ccc(Br)c(C)c2)cc1	KB-3-1 tox inconclusive (no result: SW480 rereplic, HT1080 IDH1KD tx, HT1080NT lethal, MCF10A rerep)
Cc1cccc(CNC(=O)c2sc(=O)n(Cc3c(C)cccc3C)c2C)c1	HT1080 IDH1KD tx inconclusive, KB-3-1 tox inconclusive, KB-V1 cytotox 20.6µM (no result: SW480 rereplic, MCF10A rerep)
O=C(C1CCC(Cn2c(=O)c3sccc3n(Cc3ccc(F)cc3)c2=O)CC1)N1CCOCC1 (stereo not given)	none (no result: SW480 rereplic, HT1080 IDH1KD tx, HT1080NT lethal, MCF10A rerep)
Cc1ccc(/C=C/c2onc(C)c2S(=O)(=O)N2CCC(C(=O)Nc3ccc(Br)c(C)c3)CC2)cc1	none (no result: SW480 rereplic, HT1080 IDH1KD tx, HT1080NT lethal, MCF10A rerep)
COCCn1c(C)cc(C2=NNC(=NC3CC3)SC2)c1C	HT1080 IDH1KD tx inconclusive, HT1080NT lethal inconclusive, MCF10A rerep inconclusive, KB-V1 cytotox inconclusive
CCSc1nnc(NC(=O)NC(CC)(C(F)(F)F)C(F)(F)F)s1	HT1080 IDH1KD tx inconclusive, HT1080NT lethal 18µM, KB-3-1 tox inconclusive, MCF10A rerep inconclusive
COc1ccc(N2CCN(C(=O)CSc3nnnn3-c3ccc4c(c3)OCCO4)CC2)cc1	MCF10A rerep 16µM, KB-V1 cytotox 21µM
COc1ccc(C(=O)C[n+]2cccc3cccc(O)c32)cc1	none (no result: SW480 rereplic, HT1080 IDH1KD tx, HT1080NT lethal, MCF10A rerep)
CCOC(=O)c1cccc(NC(=O)CC(c2cc(OC)c(OC)c(OC)c2)N2Cc3ccccc3C2=O)c1 (stereo not given)	none (no result: SW480 rereplic, HT1080 IDH1KD tx, HT1080NT lethal, MCF10A rerep)
CCOC(=O)C1CCN(C(=O)Cn2nc(C)n3nc(-c4ccc(CC)cc4)cc3c2=O)CC1	SW480 rereplic inconclusive
CCCCn1c(-c2ccc(C(C)(C)C)cc2)nc2cc3[nH]c(=O)c(C(C)C)nc3cc21	MCF10A rerep 18µM
COc1ccc2c(c1)c(=O)c(C(=O)c1ccccc1)cn2CC(=O)Nc1ccc2c(c1)OCO2	none (no result: SW480 rereplic, HT1080 IDH1KD tx, HT1080NT lethal, MCF10A rerep)
Cc1ccc(S(=O)(=O)N2CCCN(S(=O)(=O)c3ccc4ccccc4c3)CC2)cc1	SW480 rereplic inconclusive, KB-V1 cytotox 8.2µM
CCc1ccc(S(=O)(=O)Nc2cc3c(cc2C)n(C)c(=O)c(=O)n3C)cc1	none (no result: SW480 rereplic, HT1080 IDH1KD tx, HT1080NT lethal, MCF10A rerep)
CCN(C(=O)C1CCN(S(=O)(=O)c2ccc3c(c2)CCCN3C(C)=O)CC1)c1cccc(C)c1	none (no result: SW480 rereplic, HT1080 IDH1KD tx, HT1080NT lethal, MCF10A rerep)
COCc1ccc(CN2CCC(C(=O)Nc3cccc(-c4cccc(Cl)c4)c3)CC2)o1	SW480 rereplic inconclusive, HT1080 IDH1KD tx 16.4µM, HT1080NT lethal 14.6µM, KB-3-1 tox inconclusive, MCF10A rerep inconclusive, KB-V1 cytotox inconclusive
CCC(=O)N1CCC1(C)C(=O)Nc1ccc2nc(C)ccc2c1 (stereo not given)	HT1080NT lethal inconclusive (no result: SW480 rereplic, MCF10A rerep)
O=c1[nH]c(=O)n(CCCc2ccccc2)cc1-c1ccccc1	KB-V1 cytotox 13µM
CCOc1ccccc1CNC(=O)c1cc2oc3ccccc3c2n1CC	HT1080 IDH1KD tx inconclusive, KB-3-1 tox inconclusive, MCF10A rerep 18µM, KB-V1 cytotox inconclusive
CCOC(=O)N(C)c1c(CC)nc2c(OCc3cccc(Cl)c3)cccn12	none (no result: SW480 rereplic, MCF10A rerep)
COc1cc(Nc2c3c(nc4ccccc24)CCCC3)cc(OC)c1OC	HT1080 IDH1KD tx inconclusive, HT1080NT lethal inconclusive, KB-3-1 tox inconclusive
O=C(Nc1cccc(C(F)(F)F)c1)C1Cc2c(-c3ccccc3Oc3ccccc3)ccnc2O1 (stereo not given)	HT1080 IDH1KD tx inconclusive, HT1080NT lethal inconclusive, KB-3-1 tox inconclusive, KB-V1 cytotox 18µM (no result: SW480 rereplic, MCF10A rerep)
COc1nn(-c2ccccc2)c(=O)c(Cl)c1Cl	SW480 rereplic 2.91µM, HT1080 IDH1KD tx 13µM, HT1080NT lethal 11.6µM, KB-3-1 tox inconclusive, MCF10A rerep 3.66µM
COc1ccc(-c2nc3c4ccccc4n(CC(=O)N4CCN(c5ccccc5F)CC4)c(=O)n3n2)cc1	none (no result: SW480 rereplic, HT1080 IDH1KD tx, HT1080NT lethal, MCF10A rerep)
Cc1cccc(N2CCN(C(c3ccccc3)c3nnc(-c4ccccc4Cl)o3)CC2)c1C (stereo not given)	none (no result: SW480 rereplic, HT1080 IDH1KD tx, HT1080NT lethal, MCF10A rerep)
CC(C)NC(=O)c1cc2c(=O)n3ccccc3nc2s1	none
Cc1cc(C=Nc2ccc(/C=C/c3ccnc4ccccc34)cc2)ccc1N(C)C	none (no result: SW480 rereplic, HT1080 IDH1KD tx, HT1080NT lethal, MCF10A rerep)
COc1ccc(CCCC(=O)N/N=C/c2cccc(OC)c2O)cc1C	SW480 rereplic inconclusive, HT1080 IDH1KD tx inconclusive, HT1080NT lethal inconclusive, KB-3-1 tox inconclusive, MCF10A rerep 1.5µM, KB-V1 cytotox inconclusive
Cc1nc(NC(=O)CSc2nc3cccnc3n2Cc2ccccc2)sc1C	MCF10A rerep 23µM, KB-V1 cytotox inconclusive

Screening data: PubChem BioAssay, National Center for Advancing Translational Sciences (NCATS)
